Among the data in PubChem BioAssay (NCATS) are Potency values, retold here.

Records with an inconclusive call do not appear. A call without a number means that no potency is given here. Calls of active or inactive are those of the source. Calls come from the whole dose curve; as a rule, active = well fitted inhibition curve with a large enough effect in the repeat runs; inconclusive = weak or mixed curves; inactive = flat fitted curve, though single readings scatter.
Potency is the fitted concentration of half-maximal effect.

Sequence of Cytochrome P450 2D6 (Homo sapiens) (P10635 whole entry, looked up): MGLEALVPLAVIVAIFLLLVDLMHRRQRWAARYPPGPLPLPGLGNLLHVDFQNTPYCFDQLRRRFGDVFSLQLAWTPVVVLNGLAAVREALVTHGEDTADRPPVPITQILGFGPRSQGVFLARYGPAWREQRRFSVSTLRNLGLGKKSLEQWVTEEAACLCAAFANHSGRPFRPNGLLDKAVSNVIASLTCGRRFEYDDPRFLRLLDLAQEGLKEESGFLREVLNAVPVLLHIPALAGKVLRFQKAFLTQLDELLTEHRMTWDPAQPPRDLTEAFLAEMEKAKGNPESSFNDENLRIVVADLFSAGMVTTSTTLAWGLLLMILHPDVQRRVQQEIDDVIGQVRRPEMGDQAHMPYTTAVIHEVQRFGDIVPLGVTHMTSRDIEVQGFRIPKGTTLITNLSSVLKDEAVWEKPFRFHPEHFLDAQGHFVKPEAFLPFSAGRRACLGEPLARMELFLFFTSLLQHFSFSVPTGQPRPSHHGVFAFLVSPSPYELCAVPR

For this test, the target named is Cytochrome P450 2D6 (Homo sapiens) (UniProt P10635). Description: Cytochrome P450 family 2 subfamily D member 6 (CYP2D6) small molecule antagonists: luciferase biochemical (cell-free) qHTS assay (AID 1645840). Note: nearly all actives have a fitted effect of over 55% in size. As to conditions: P450-Glo CYP2D6 enzyme, luciferin luminescence, 1 h; series mostly up to 57.4 µM. The essentials:
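P450-Glo luminescent screen: recombinant CYP2D6 enzyme–proluciferin substrate mix preincubated with compound 10 min at room temperature, then NADPH regeneration added for 1 h at room temperature. Detection reagent added for 20 min; luciferin light read as relative luminescence units.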
(Quantitative high-throughput screening tests each substance at several concentrations.)
With `CCOC(=O)c1sc(NC(=O)c2c(-c3ccccc3)c(-c3ccccc3)nn(C)c2=O)nc1C`, the Potency entry is “inactive”.

For `CN1N=C(N)c2cn([C@@H]3O[C@H](COP(=O)(O)O)[C@@H](O)[C@H]3O)c3ncnc1c23`, the Potency result was “inactive”. In the case of `CN1C(=O)c2ccccc2Sc2ccc(NC(=O)Cc3ccc(Cl)cc3)cc21`, the Potency is 6.01 µM (active). As to `CC12CCC3(C)C(=CC(=O)[C@@H]4C5(C)CC[C@H](O[C@H]6O[C@H](C(=O)O)C(O)C(O)[C@H]6O[C@@H]6O[C@H](C(=O)O)C(O)C(O)C6O)C(C)(C)[C@@H]5CCC43C)[C@@H]1C[C@@](C)(C(=O)O)CC2` (stereo not given in full), the Potency result is “inactive”. With `Cn1c(=O)c2c(nc(CN3CCN(C(=O)C4CC4)CC3)n2Cc2ccccc2Cl)n(C)c1=O` the entry was “inactive”.

For the molecule `Cn1c(=O)c2c(nc(CN3CCN(C(=O)C4CC4)CC3)n2Cc2cccc(F)c2)n(C)c1=O`, the Potency entry was “inactive”. With `Cc1[nH]n2c(=O)cc(-c3ccc(Cl)cc3)nc2c1-c1ccccc1` the entry was “inactive”. Consider `CC(C)CCn1c(CN2CCN(C(=O)C(C)C)CC2)nc2c1c(=O)n(C)c(=O)n2C`, for which the Potency entry was “inactive”.

Turning to `COc1ccc(Br)c2c1-c1nc(NC(=O)c3cccc(C)c3)sc1C2`, the Potency entry was “inactive”.

For `CCc1ccc(-n2c(SCc3ccccc3F)nc3[nH]ncc3c2=O)cc1`, the Potency is 12 µM (active).

With `O=C(O)c1cc(O)c2c(O)c3c(O[C@@H]4O[C@H](CO)[C@@H](O)[C@H](O)[C@H]4O)cccc3c(-c3c4cc(C(=O)O)cc(O)c4c(O)c4c(O[C@@H]5O[C@H](CO)[C@@H](O)[C@H](O)[C@H]5O)cccc34)c2c1`, the Potency is 15.1 µM (active). As for `COc1ccc(C(=O)Nc2ccc3oc(-c4ccc(OC)cc4)nc3c2)cc1`, the entry is “inactive”. On to `CC1(C#N)CCN(c2c(C(=O)N3CCC(C(=O)C4CC4)CC3)cnc3ccc(F)cc23)CC1`, for which the Potency was 10.7 µM (active).

On to `COc1ccccc1NC(=O)c1oc2ccccc2c1NC(=O)c1ccccc1C(F)(F)F`, for which the Potency entry was “inactive”. With `Cc1nc2c3ccccc3nc(NNC(=O)CCC(=O)N3CCN(c4ccccc4F)CC3)n2n1` the entry was “inactive”. As to `Cc1cccc2nc(-c3ccccn3)c(Nc3ccc(F)cc3)n12`, the Potency is 10.7 µM (active). As for `Cc1ccc(-n2c(SCc3ccccc3F)nc3[nH]ncc3c2=O)cc1C`, the figure is 16.9 µM (active); as for `Cc1[nH]n2c(=O)cc(-c3ccccc3Cl)nc2c1-c1ccccc1`, 16.9 µM (active); as for `Cc1ccc(CNC(=O)C(C)n2nc(C)c3sc4ccccc4c3c2=O)cc1` (stereo not given), 13.5 µM (active). With `CC1(C#N)CCN(c2c(C(=O)N3CCN(S(C)(=O)=O)CC3)cnc3cc(F)c(F)cc23)CC1` the entry was “inactive”; with `CCCCC1CCC(CCCC(C)CCC(=O)O)CC1` (stereo not given), “inactive”; with `COc1ccc(NC(=O)Cn2cc(C(=O)c3cccs3)c3ccccc32)cc1`, 2.68 µM (active). As for `CC(O)CNC(=O)C(=O)Nc1c2c(nn1-c1ccc(Cl)cc1)CSC2` (stereo not given), the entry is “inactive”; as for `NCCOCCOCCOCCOCCN1CCN(C(c2ccc(Cl)cc2)c2ccc(Cl)cc2)CC1`, 6.74 µM (active).

`CCOC(=O)c1csc(-n2nc(-c3ccc(F)c(F)c3)c(Cc3ccc(S(N)(=O)=O)cc3)c2N)n1`: the Potency result was “inactive”. For the molecule `OCCOCCOCCOCCOCCN1CCN(C(c2ccc(Cl)cc2)c2ccc(Cl)cc2)CC1`, the Potency is 8.49 µM (active). With `CCOCCCNC(=O)C(=O)Nc1c2c(nn1-c1ccc(OC)cc1)CSC2` the entry was “inactive”. `CCOc1ccccc1CNC(=O)C1CCN(S(=O)(=O)c2c(C)noc2/C=C/c2ccccc2F)CC1`: the Potency entry was “inactive”. With `CC1=C(C(=O)Nc2cccc(C(N)=O)c2)C(c2ccccc2Cl)N=C(Nc2nc3ccccc3o2)N1` (stereo not given) the figure was 8.49 µM (active); with `CCCCC[C@H](O)CC[C@@H]1[C@H]2Cc3cccc(OCC(=O)O)c3C[C@H]2C[C@H]1O`, “inactive”; with `Cc1ccc(Nc2nc3ccccc3c3nnc(C)n23)c(C)c1`, “inactive”. As for `Cc1ccccc1CNC(=O)CCCn1c(=O)c2cccn2c2cccnc21`, the figure is 8.49 µM (active); as for `COc1ccc(C(=O)NC(c2ccc(Cl)cc2)c2cc(Cl)c3cccnc3c2O)cc1` (stereo not given), “inactive”; as for `COc1cc(C(c2c(C)[nH][nH]c2=O)c2c(C)[nH][nH]c2=O)ccc1OC(=O)c1ccccc1F`, “inactive”.

For `Cc1oc(-c2ccccc2F)nc1Cn1c(SCc2ccccc2F)nc2ccncc21`, the Potency was 12 µM (active). With `O=c1c2c(on1Cc1ccccc1)CCNCC2`, the Potency result is “inactive”. In the case of `O=C(Nc1cccc(Cl)c1)Nc1ccccc1OCc1cc(=O)n2ccccc2n1`, the Potency entry was “inactive”.

`COc1ccc2cc(Br)ccc2c1`: the Potency result was “inactive”. With `COc1ccc(CC2c3cc(OC)c(OC)cc3CCN2CCC(=O)OCCCCCOC(=O)CCN2CCc3cc(OC)c(OC)cc3C2Cc2ccc(OC)c(OC)c2)cc1OC` (stereo not given) the entry was “inactive”; with `O=c1cc2nc(-c3cccs3)nc(SCCOc3ccc(Cl)cc3)n2[nH]1`, “inactive”.
